Test results published in PubChem BioAssay AID624257 (Broad Institute, 2012).
Results with a measured potency or affinity are listed apart.

biological target: PglD acetyltransferase (Campylobacter jejuni) (UniProt O86157); test: inhibition of C. jejuni PglD N-acetyltransferase – biochemical, DTNB absorbance, cherry-picked samples, set 2, dose response (AID 624257); conditions: Purified PglD, DTNB absorbance 412 nm, CoA release; series mostly up to 19.5 µM; activity change, negative = inhibition: at the top concentration
Sequence (O86157 1-203): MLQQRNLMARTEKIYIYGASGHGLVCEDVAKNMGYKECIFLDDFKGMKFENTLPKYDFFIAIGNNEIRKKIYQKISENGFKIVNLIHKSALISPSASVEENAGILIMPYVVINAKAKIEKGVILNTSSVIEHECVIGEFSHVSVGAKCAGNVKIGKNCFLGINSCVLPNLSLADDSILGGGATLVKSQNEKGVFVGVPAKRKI

Activity change, negative = inhibition, inactive:
CCc1ccc(N=C2NC(=O)/C(=C/c3cc(Br)c(OCC(=O)O)c(OC)c3)S2)cc1 -7.94%
C=CC1=C(C(=O)O)N2C(=O)[C@@H](NC(=O)/C(=N/OCC(=O)O)c3csc(N)n3)[C@H]2SC1 -21.8%
CCn1c(SCc2nc3sc(C(=O)O)c(C)c3c(=O)[nH]2)nc2ccccc21 -38.5%
